Screening results (PubChem)
Shiga toxin inh = Shiga toxin inhibition; Vero cells, Shiga toxin protein synthesis inhibition reporter; inhibition, % at 38.7 µM; 290,000 compounds, 9.2% hits; AID 2315; in the data active means inhibition mostly above about 28%, no sharp cut-off; inactive means mostly below about 43%
Pf growth 96h = inhibits malaria parasite growth, 96 h; P. falciparum luciferase reporter growth, 96 h; Potency, µM (doses to about 28.7 µM), actives largely listed as inhibitors; 320,000 compounds, 6.9% hits; AID 504834
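Luminescence readout: decreased luciferase signal marks inhibited growth of reporter-expressing P. falciparum in infected red cells (2% hematocrit, 0.05% parasitemia final), exposed to compound two generations (96 h, 37 C, 5% CO2).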
Cycloheximide cs = counter-screen hit for Shiga toxin inhibitors, cycloheximide; max response, %; cell reporter, cycloheximide protein synthesis inhibition counterscreen; 300,000 compounds, 12% hits; in the data active means max response mostly above about 13%, no sharp cut-off; inactive means mostly below about 14%; further: read at 38.3 µM for the half of the compounds with a filed dose
Pf growth 48h = inhibits P. falciparum growth in the first generation, 48 h | P. falciparum luciferase growth in erythrocytes, 48 h | Potency, µM (titrated, usually from 28.7 µM), most hits filed as inhibitors | AID 504832 | 310,000 compounds, 5.9% hits
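Erythrocytes infected with P. falciparum carrying an integrated firefly luciferase reporter (2% hematocrit, 0.1% parasitemia final) were exposed to compounds in RPMI 1640 with 0.5% Albumax at 37 C, 5% CO2. Growth inhibition was scored as reduced luminescence.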
Large screens that a line does not name were inactive. Rows were chosen to be rich in hits. Some 21% of all compounds tested hit in one or more screens of this group. Unless noted, the call rests on the fitted dose curve; in most records, active means well fitted inhibition curve with a large enough effect; inconclusive means small, poorly fitted or top-dose-only effect, or another doubt; inactive means no such curve, though single readings can be large or run the other way.

CCn1cnc2cc(NS(=O)(=O)c3ccc(C)cc3)ccc21	Pf growth 48h inconclusive (no result: Pf growth 96h)
O=C1CC(c2ccc(F)cc2)CC(O)=C1C=NCCN1CCN(C(=O)Nc2ccccc2)CC1 (configuration not stated)	none (no result: Pf growth 48h)
Cc1oncc1C(=O)Nc1ccc2ccccc2c1	Shiga toxin inh 89, Cycloheximide cs 34
CCCCNC(=O)c1ccc2c(c1)S(=O)(=O)c1ccccc1C2=O	none
O=C1CC(=O)CC(c2ccccc2)C1	none
N#C/C(C(=O)N1CCOCC1)=C1\Nc2ccccc2S1	Shiga toxin inh 64, Cycloheximide cs 35
Cc1ccc(OCCCN2CCOCC2)c([N+](=O)[O-])c1	Shiga toxin inh 74, Cycloheximide cs 36
O=C(O)CC(c1ccccc1)N1C(=O)c2cccc([N+](=O)[O-])c2C1=O (configuration not stated)	none
Cc1oc2c(CN3CCCC3)c(O)ccc2c(=O)c1-c1ccc(Br)cc1	Pf growth 96h inconclusive, Pf growth 48h 9.28µM
O=C1CCCC(O)=C1N=Nc1ccc2c(c1)OCO2	Shiga toxin inh 47.5, Cycloheximide cs 76.3
O=Cc1cccc(OC(=O)/C=C/c2ccco2)c1	Shiga toxin inh 80, Cycloheximide cs 52
CCOC(=O)c1c(C)oc2cc(Cl)c(O)c(CN(C)C)c12	Shiga toxin inh 69, Pf growth 96h inconclusive, Cycloheximide cs 39, Pf growth 48h inconclusive
CCCCN(C)Cc1c(O)ccc2c(=O)c(-c3ccccc3OC)coc12	Pf growth 48h inconclusive
COc1ccc(OC)c(NC(=O)C2CCN(Cc3cnn(-c4ccccc4)c3-n3cccc3)CC2)c1	Pf growth 96h inconclusive (no result: Pf growth 48h)
CCCNC(=O)CCC(=O)Nc1ncc(-c2ccc(C)cc2)n1C	Shiga toxin inh 33, Cycloheximide cs 25
CCOc1ccccc1C(=O)N[C@H](C(=O)Nc1nc2c(s1)CCCC2)C(C)C	Shiga toxin inh 38.1, Pf growth 96h inconclusive, Cycloheximide cs 20.9, Pf growth 48h inconclusive
O=C(c1ccc(N2CCOCC2)c([N+](=O)[O-])c1)N1CCCC(C(F)(F)F)C1 (configuration not stated)	none (no result: Shiga toxin inh, Cycloheximide cs)
Cc1ccc(C(=O)Nc2ccc(F)cc2)cc1NC1=NC2CS(=O)(=O)CC2S1 (configuration not stated)	Pf growth 96h 9.3µM
Cc1ccc(C(=O)/C=C/NNC(=O)c2ccccc2O)cc1	none
CCOc1ccc(NC(=O)NC(=O)N(C(C)C)S(C)(=O)=O)cc1	none
CCOC(=O)CNC(=O)CSc1nnc(CCc2nc3ccccc3[nH]2)n1C	none
O=C(O)C[C@@H]1C(=O)O[C@@H]2C(COC(=O)c3cc(O)c(O)c(O)c3)O[C@@H](OC(=O)c3cc(O)c(O)c(O)c3)[C@@H](OC(=O)c3cc(O)c(O)c4c3[C@H]1[C@H](O)C(=O)O4)[C@H]2OC(=O)c1cc(O)c(O)c(O)c1 (some centres not stated)	Pf growth 96h 2.94µM, Pf growth 48h 3.29µM
CC(C)OCCCn1c(=N)c(C(N)=S)cc2c(=O)n3ccccc3nc21	Pf growth 96h 13µM (no result: Pf growth 48h)
COc1ccc2c(c1)CCc1sc(NC(=O)c3ccc(C)cc3)nc1-2	Pf growth 96h 6.57µM, Pf growth 48h inconclusive
Cn1ncc(Cl)c1C(=O)NCc1ccc2c(c1)OCO2	none
Cc1ccc(S(=O)(=O)N2CCN(C(=O)C(Cc3ccccc3)NC(=O)c3ccccc3)CC2)cc1 (configuration not stated)	Pf growth 96h 8.3µM, Pf growth 48h inconclusive (no result: Shiga toxin inh, Cycloheximide cs)
COC(=O)c1sc(-c2ccc(Cl)cc2)cc1NC(=O)COCC(=O)O	Pf growth 48h 2.1µM
COc1cccc(/C=C2/SC(=O)N(C)C2=O)c1OCc1ccc(C(=O)O)cc1	none
CC1CN(c2nc(Nc3ccccc3F)nc(N)c2[N+](=O)[O-])CC(C)O1 (configuration not stated)	Pf growth 96h inconclusive
CCOCCCNc1ccc(N2C(=O)C3CCCCC3C2=O)cc1[N+](=O)[O-] (configuration not stated)	none
Cc1cc[n+](-c2[nH]c(=O)sc2/C=N/N=C(\[O-])c2ccccc2)cc1	Shiga toxin inh 68.3, Cycloheximide cs 49.0
COc1ccc(NC(=O)C2CC(c3cccc(Br)c3)=NO2)cc1OC (configuration not stated)	Pf growth 96h 10µM (no result: Shiga toxin inh)
Cc1cn(-c2ccccc2)c(C)c1/C=N\Nc1nc(N2CCOCC2)nc(N2CCOCC2)n1	Pf growth 48h 8.28µM
Cc1cnc(C(=O)OCc2ccc(Br)cc2)cn1	none
O=C1c2ccc3c4c(ccc(c24)C(=O)N1CCCCO)C(=O)N(CCCCO)C3=O	Shiga toxin inh 72, Cycloheximide cs 34, Pf growth 48h 0.74µM
O=C(CSc1nnnn1Cc1ccccc1)Nc1cccc(F)c1	none
CCOc1ccccc1C(=O)NC1CCN(Cc2nnnn2C2CCCC2)CC1	Pf growth 96h 13.1µM, Pf growth 48h inconclusive
